Results from PubChem BioAssay (NCI).
This is part of a sample that, as a whole, favours compounds with a hit. Of some 83,000 tested, about 20% had one in any assay.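 Note: values are percent growth. 100 is the growth of untreated cells, values between 100 and 0 indicate rising inhibition; between -100 and 0 indicates cell death.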 Values without a mark were called inactive. Calls of active or inactive are those of the source. The calls were made as follows: active = growth percent below 10; inactive = the rest.

Legend:
Experiment in all cases: NCI-60 one-dose screen, 48 h (100 = growth as untreated, 0 = no growth, -100 = all killed)
Details in all cases: 10 µM unless noted
SK-MEL-2 melanoma = system: SK-MEL-2 melanoma
EKVX NSCLC = system: EKVX NSCLC
SN12C renal = system: SN12C renal
UO-31 renal = system: UO-31 renal
TK-10 renal = system: TK-10 renal
ACHN renal = system: ACHN renal
CAKI-1 renal = system: CAKI-1 renal
A498 renal = system: A498 renal
CCRF-CEM leukemia = system: CCRF-CEM leukemia
MOLT-4 leukemia = system: MOLT-4 leukemia
RPMI-8226 leukemia = system: RPMI-8226 leukemia
OVCAR-8 ovarian = system: OVCAR-8 ovarian
OVCAR-5 ovarian = system: OVCAR-5 ovarian
OVCAR-4 ovarian = system: OVCAR-4 ovarian
SK-OV-3 ovarian = system: SK-OV-3 ovarian
IGROV1 ovarian = system: IGROV1 ovarian
OVCAR-3 ovarian = system: OVCAR-3 ovarian
HS 578T breast = system: HS 578T breast
NCI/ADR-RES ovarian = system: NCI/ADR-RES ovarian
SR leukemia = system: SR leukemia

Row | SMILES | growth (SK-MEL-2 melanoma) | growth (EKVX NSCLC) | growth (SN12C renal) | growth (UO-31 renal) | growth (TK-10 renal) | growth (ACHN renal) | growth (CAKI-1 renal) | growth (A498 renal) | growth (CCRF-CEM leukemia) | growth (MOLT-4 leukemia) | growth (RPMI-8226 leukemia) | growth (OVCAR-8 ovarian) | growth (OVCAR-5 ovarian) | growth (OVCAR-4 ovarian) | growth (SK-OV-3 ovarian) | growth (IGROV1 ovarian) | growth (OVCAR-3 ovarian) | growth (HS 578T breast) | growth (NCI/ADR-RES ovarian) | growth (SR leukemia)
1 | COC(=O)Cc1nc(C#N)c(N(C)C)o1 | 89.4% | 116% | 90.3% | 82.4% | 93.3% | 101% | 97.2% | 125% | 92.9% | 97.6% | 102% | 101% | 94.7% | 107% | 92.7% | 103% | 109% | 87.1% | 101% | 
2 | CS(=O)(=O)Nc1cc(-c2ccc3ncnc(Nc4ccc5c(cnn5Cc5cccnc5)c4)c3c2)cnc1Cl | 14% | 68.2% | 46.2% | 47.9% | 49% | 75.8% | 40.2% | 19.2% | 32.9% | 24.7% | 54.7% | 75.6% | 49% | 74.6% | 58.4% | 3.96% (active) | 19.2% | -2.21% (active) | 93.2% | 
3 | COc1ccc(/C=C/C(=O)c2ccc(Nc3nc(Nc4ccc(F)cc4)nc(Nc4ccc(Cl)cc4)n3)cc2)cc1 | 55.1% | 86.2% | 112% | 75.6% | 137% | 106% | 86.5% | 118% | 8.9% (active) | 22.3% | 58.5% | 97.1% | 111% | 98% | 122% | 81.2% | 113% | 101% | 92.4% | 
4 | O=c1nc(Nc2nc3ccccc3s2)[nH]c(=O)c2ccccc12 | 110% | 95.2% | 98.6% | 89.4% | 119% | 89.8% | 85.2% | 77.4% | 106% | 102% | 106% | 103% | 107% | 102% | 64.3% | 100% | 109% | 109% | 103% | 
5 | COc1cc(/C=C/c2cc(/C=C/c3ccc(O)c(OC)c3)n(C(=O)Nc3ccc(F)cc3)n2)ccc1O | -27.1% (active) | 26.9% | 17.9% | 14% | 38.1% | 20.2% | -7.81% (active) | 31.5% | 6.82% (active) | -3.56% (active) | 3.32% (active) | 0.475% (active) | 31.3% | 35.5% | -18.7% (active) | 17.4% | 3.89% (active) | 20% | 27.9% | 
6 | C[C@@H]1CC[C@@]2(OC1)O[C@H]1C[C@H]3[C@@H]4CC=C5C[C@@H](O[C@@H]6O[C@H](CO)[C@@H](O[C@@H]7O[C@@H](CO)[C@H](O)[C@H]7O)[C@H](O)[C@H]6O[C@@H]6O[C@@H](C)[C@H](O)[C@@H](O)[C@H]6O)CC[C@]5(C)[C@H]4CC[C@]3(C)[C@H]1[C@@H]2C | -87% (active) | -66.6% (active) | -97.4% (active) | -99.5% (active) | -81.2% (active) | -98.3% (active) | -93.4% (active) | -95.6% (active) | -74.2% (active) | -60% (active) |  | -91.2% (active) | -87.7% (active) | -90% (active) | -36.4% (active) | -84.2% (active) | -90.2% (active) |  | -85.6% (active) | -58.5% (active)
7 | CNC(=O)c1cc(Oc2ccc3nc(NC(=O)Nc4ccc(Cl)c(Cl)c4)sc3c2)ccn1 | 80.8% | 8.47% (active) | 57.3% | 39.9% | 66.3% | 70% | 103% | 93.6% | 42.5% | 66.2% | 63% | -34.6% (active) | 85.6% | -39.9% (active) | 73.5% | 54.6% | 24.7% | -2.92% (active) | -17.7% (active) | 
8 | CN1CCN(Cc2ccc(NC(=O)c3cncc(C#Cc4cnn5ccccc45)c3)cc2C(F)(F)F)CC1 | -27% (active) | -3.23% (active) | -1.07% (active) | -9.3% (active) | 7.73% (active) | 2.54% (active) | -9.06% (active) | -11.7% (active) | 6.17% (active) | 1.84% (active) |  | 9.77% (active) | 4.3% (active) | -2.15% (active) | 15.5% | 3.17% (active) | 0.315% (active) |  | -6.37% (active) | -21.2% (active)
